Rows were chosen to be rich in hits. Some 1.3% of all compounds tested hit in one or more screens of this group.
GLD-1 RNA inh: GLD-1-TGE RNA interaction inhibition (C. elegans). hit rate 0.44% among 320,000. AID 2280. Q17339. inhibition, % at 5.96 µM. purified GLD-1 + fluorescein TGE RNA, fluorescence polarization;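 active = percent inhibition above a per-plate cutoff, the plate mean of test compounds plus 3 SD, cut at about 30% in these data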;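 also: 0% = DMSO wells with GLD-1 and probe and 100% = wells lacking GLD-1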
Target sequence (Q17339 whole entry, looked up): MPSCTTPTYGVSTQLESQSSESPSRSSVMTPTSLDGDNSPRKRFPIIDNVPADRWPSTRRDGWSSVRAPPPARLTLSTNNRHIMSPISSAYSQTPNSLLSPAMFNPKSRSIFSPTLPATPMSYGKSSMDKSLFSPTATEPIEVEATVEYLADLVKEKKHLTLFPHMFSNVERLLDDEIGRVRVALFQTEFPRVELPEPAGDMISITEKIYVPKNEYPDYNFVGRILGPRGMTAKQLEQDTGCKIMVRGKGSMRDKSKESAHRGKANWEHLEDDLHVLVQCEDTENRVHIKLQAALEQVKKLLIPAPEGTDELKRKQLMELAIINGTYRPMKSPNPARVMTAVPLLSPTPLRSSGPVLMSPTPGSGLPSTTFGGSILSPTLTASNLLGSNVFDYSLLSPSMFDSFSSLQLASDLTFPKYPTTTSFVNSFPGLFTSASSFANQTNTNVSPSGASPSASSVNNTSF
MCL1 BIM primary: inhibitors of human MCL1 binding to BIM-BH3 peptide. Q07820. GST-MCL1 / FITC-Bim-BH3 fluorescence polarization. inhibition, % at 10.9 µM. hit rate 0.68% among 320,000;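 active = inhibition above the mean inhibition of all tested compounds plus 3 SD, set per campaign, cut at about 40% in these data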;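 also: 0% = DMSO wells and 100% = unlabeled Bim-BH3 peptide control; higher means more loss of mP so more displacement of Bim peptide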
Keap1-Nrf2 PPI: disrupts human Keap1 binding to Nrf2 peptide. Keap1 Kelch-Nrf2 peptide fluorescence polarization, 1536-well. inhibition, % at 9.4 µM. hit rate 0.15% among 340,000. AID 504523; in the data active = inhibition above about 12%; inconclusive = no clear call, values can overlap the other calls; inactive = below about 7.3%;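 also: human Keap1 Kelch domain with fluorescein labeled Nrf2 9mer peptide probe; 0% = neutral control wells and 100% = peptide positive control; higher means more block of Keap1 binding to Nrf2 peptide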
BCLXL inh: inhibitors of human Bcl-xL; Q07817; GST-Bcl-xL / FITC-Bim BH3 peptide fluorescence polarization; inhibition, % at 10.9 µM; hit rate 0.7% among 320,000; AID 2129;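 active = inhibition above the mean of all tested compounds plus 3 SD, cutoff set per campaign, cut at about 30% in these data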;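 also: 0% = DMSO wells and 100% = unlabeled Bim-BH3 peptide competitor; inhibitors lower millipolarization by displacing the labeled peptide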
Target sequence (Q07817 whole entry, looked up): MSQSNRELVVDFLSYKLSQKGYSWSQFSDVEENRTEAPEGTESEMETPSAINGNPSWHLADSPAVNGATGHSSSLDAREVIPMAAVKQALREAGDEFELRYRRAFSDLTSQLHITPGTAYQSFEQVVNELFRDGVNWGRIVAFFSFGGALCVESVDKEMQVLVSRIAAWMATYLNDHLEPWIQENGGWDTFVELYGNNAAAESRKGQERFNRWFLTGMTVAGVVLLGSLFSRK
E coli Lon inh: inhibitors of E. coli Lon protease; P0A9M0; purified E. coli Lon protease, fluorescence polarization; inhibition, % at 7.94 µM; hit rate 0.42% among 360,000; AID 602123; in the data active = inhibition above about 13%, passing the limit was not always enough;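 also: 0% = enzyme with probe and DMSO and 100% = no enzyme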
LANA DNA inh: blocks KSHV LANA C-terminal domain binding to DNA; MBP-C-LANA/FAM-LBS DNA binding, fluorescence polarization; inhibition, % at 9 µM; hit rate 0.078% among 340,000; AID 504423;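 active = highest replicate inhibition at or above 60% at 9 µM, even if other replicates fall short; inactive = all replicates below 60% inhibition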;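 also: 0% = neutral control wells and 100% = 4 µM acridine orange control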
An asterisk follows results filed as active.

What do the screens show for `NC(=O)c1ccc(NC(=O)C2COc3ccccc3O2)cc1` (stereo unspecified)?
GLD-1 RNA inh: 7; MCL1 BIM primary: 4; Keap1-Nrf2 PPI: 69*; BCLXL inh: 6; E coli Lon inh: -3

Results for Cc1cc[n+](-c2[nH]c(=O)sc2/C=N/N=C(\[O-])c2ccncc2)cc1 ?
GLD-1 RNA inh: 20; MCL1 BIM primary: 49*; Keap1-Nrf2 PPI: 1; BCLXL inh: 38*; E coli Lon inh: 13; LANA DNA inh: 8

How did O=C(Nc1ccc2nc3ccccc3nc2c1)c1ccccc1 do in these assays?
GLD-1 RNA inh: 20; MCL1 BIM primary: 19; Keap1-Nrf2 PPI: 3; BCLXL inh: 31*; E coli Lon inh: -8; LANA DNA inh: 3

What do the screens show for `COc1ccc(C(C(=O)NC2CCCC2)N(C(=O)c2ccoc2C)c2ccccc2)cc1` (stereo unspecified)?
GLD-1 RNA inh: 0; MCL1 BIM primary: -6; Keap1-Nrf2 PPI: -3; BCLXL inh: -1; E coli Lon inh: -2; LANA DNA inh: 0

How did O=C(c1cccn2c(=O)c3cc4ccccc4cc3nc12)N1CCN(c2ccccc2)CC1 do in these assays?
GLD-1 RNA inh: 13; MCL1 BIM primary: 31; BCLXL inh: 33*

How did Cc1cc2c(cc1C)N(C(=O)CCl)CCN2C(=O)CCl do in these assays?
Keap1-Nrf2 PPI: -11; E coli Lon inh: 4; LANA DNA inh: 0

What do the screens show for `C[C@H](NC(=O)[C@@H]1CSC2c3ccccc3C(=O)N21)C(=O)NCCc1ccccc1` (stereo partly specified)?
GLD-1 RNA inh: 3; MCL1 BIM primary: -10; Keap1-Nrf2 PPI: -6; BCLXL inh: -7; E coli Lon inh: -7; LANA DNA inh: 0

What do the screens show for `O=C1c2cc(CO)cc(O)c2C(=O)c2c(O[C@@H]3OC(CO)[C@@H](O)[C@@H](O)[C@@H]3O)cccc21` (stereo partly specified)?
GLD-1 RNA inh: 10; MCL1 BIM primary: 14; Keap1-Nrf2 PPI: -4; BCLXL inh: 11; E coli Lon inh: 6; LANA DNA inh: -3

Results for CCN1CCCSC1=S ?
E coli Lon inh: 0

What do the screens show for `CC1CCCN(C(c2ccccc2)c2sc3ncnn3c2O)C1` (stereo unspecified)?
GLD-1 RNA inh: 0; MCL1 BIM primary: 1; Keap1-Nrf2 PPI: -3; BCLXL inh: 3; E coli Lon inh: -8; LANA DNA inh: 0

What do the screens show for `NC(=NCCc1c[nH]c2ccccc12)NC(=O)c1ccc(Cl)cc1`?
GLD-1 RNA inh: 9; MCL1 BIM primary: -2; Keap1-Nrf2 PPI: 3; BCLXL inh: -3; E coli Lon inh: 8; LANA DNA inh: 81*

What do the screens show for `N#Cc1c(N)sc(=S)c2c1CCN(Cc1ccccc1)C2`?
GLD-1 RNA inh: 28; MCL1 BIM primary: 174*; BCLXL inh: 144*

What do the screens show for `CCOc1ccc(/C=C/C2=Cc3c(sc(NC(=O)CSc4n[nH]c(N)n4)c3C#N)C(C)(C)C2)cc1`?
GLD-1 RNA inh: 31*; MCL1 BIM primary: -55; Keap1-Nrf2 PPI: -9; BCLXL inh: -14; E coli Lon inh: -70; LANA DNA inh: 0

Results for COc1ccc(C(=O)c2c(N)sc3c2CCN(C)C3)cc1 ?
GLD-1 RNA inh: -2; MCL1 BIM primary: 32; Keap1-Nrf2 PPI: 0; BCLXL inh: 33*; E coli Lon inh: -41; LANA DNA inh: 2

Results for NC(=O)C1CCN(CC(=O)Nc2cccnc2Cl)CC1 ?
GLD-1 RNA inh: -3; MCL1 BIM primary: -4; Keap1-Nrf2 PPI: 1; BCLXL inh: 3; E coli Lon inh: -1; LANA DNA inh: 0

How did CC(C)CC(=O)Nc1nnc(CSCc2ccc(F)cc2)s1 do in these assays?
GLD-1 RNA inh: 5; MCL1 BIM primary: 7; Keap1-Nrf2 PPI: -2; BCLXL inh: 2; E coli Lon inh: 4; LANA DNA inh: 75*

What do the screens show for `CCc1ccc(/C=C2/SC(=S)N(CCC(=O)Nc3ccc(C(=O)O)cc3)C2=O)cc1`?
GLD-1 RNA inh: -4; MCL1 BIM primary: -2; Keap1-Nrf2 PPI: -13; BCLXL inh: 189*; E coli Lon inh: -3; LANA DNA inh: 8

How did COCCNC(=O)CSc1ccc(-c2nc3ccccc3[nH]2)cn1 do in these assays?
GLD-1 RNA inh: 1; MCL1 BIM primary: -8; Keap1-Nrf2 PPI: -4; BCLXL inh: 61*; E coli Lon inh: 1; LANA DNA inh: 1

Results for COc1ccc2c(Cl)c(C(=O)N/N=C/c3ccc4c(c3)OCO4)sc2c1 ?
GLD-1 RNA inh: -14; MCL1 BIM primary: -2; Keap1-Nrf2 PPI: -2; BCLXL inh: -6; E coli Lon inh: 1; LANA DNA inh: -1

What do the screens show for `COc1c(C(=O)Nc2ccc(Br)cn2)ccc2ccccc12`?
GLD-1 RNA inh: 5; MCL1 BIM primary: 0; Keap1-Nrf2 PPI: 2; BCLXL inh: 57*; E coli Lon inh: -3; LANA DNA inh: 2

How did CN1CCCc2cc(C=O)ccc21 do in these assays?
GLD-1 RNA inh: 4; MCL1 BIM primary: 30; Keap1-Nrf2 PPI: -2; BCLXL inh: 31*; E coli Lon inh: 0; LANA DNA inh: -2

Results for COc1cc(C(=O)Nc2nc3ccccc3[nH]2)ccc1OC(F)F ?
GLD-1 RNA inh: 1; MCL1 BIM primary: -6; Keap1-Nrf2 PPI: 0; BCLXL inh: 73*; E coli Lon inh: 5; LANA DNA inh: 1

How did CCCCC1=CC2=CC(=O)C(C)(OC(=O)CC)C(=O)C2=CN1c1cccc(C#N)c1 (stereo unspecified) do in these assays?
GLD-1 RNA inh: 40*; MCL1 BIM primary: 32; Keap1-Nrf2 PPI: -3; BCLXL inh: 31*; E coli Lon inh: -17; LANA DNA inh: 2

Results for O=C1/C(=C/c2ccc(Br)cc2)Oc2cc(O)ccc21 ?
GLD-1 RNA inh: 76*; MCL1 BIM primary: 24; Keap1-Nrf2 PPI: -2; BCLXL inh: 21; E coli Lon inh: -183; LANA DNA inh: 4

How did CCOC(=O)CNc1c(-c2ccc(F)cc2)nc2cnccn12 do in these assays?
GLD-1 RNA inh: 15; MCL1 BIM primary: 24; Keap1-Nrf2 PPI: 4; BCLXL inh: 33*; E coli Lon inh: -4; LANA DNA inh: 4

What do the screens show for `O=C(NNC(=O)c1ccccn1)c1ccc(OC(F)F)cc1`?
GLD-1 RNA inh: 4; Keap1-Nrf2 PPI: 2; E coli Lon inh: -2; LANA DNA inh: 0

How did COc1cc(NS(=O)(=O)c2ccc(C)cc2)c2ncccc2c1 do in these assays?
GLD-1 RNA inh: -2; MCL1 BIM primary: 6; Keap1-Nrf2 PPI: -6; BCLXL inh: 3; E coli Lon inh: 1; LANA DNA inh: -1

Results for CC(c1ccccc1)N1CC(C(=O)N2CCN(Cc3ccc(C#N)cc3)CC2)CC1=O (stereo unspecified) ?
Keap1-Nrf2 PPI: -1; E coli Lon inh: -2; LANA DNA inh: 0

Results for Cc1nnc(NC(=O)c2c(-c3ccccc3)noc2C)s1 ?
GLD-1 RNA inh: -1; MCL1 BIM primary: -2; Keap1-Nrf2 PPI: -2; BCLXL inh: 4; E coli Lon inh: 3; LANA DNA inh: -4

How did O=C(NNC(=O)c1cc(-c2ccco2)nc2ccccc12)c1ccccc1 do in these assays?
GLD-1 RNA inh: 28; MCL1 BIM primary: 39; Keap1-Nrf2 PPI: 0; BCLXL inh: 35*; E coli Lon inh: -8; LANA DNA inh: -2

Assay outcomes from PubChem.
